The results in this text go back to PubChem BioAssay (NCI).

The nature of assay [1]: NCI Yeast Anticancer Drug Screen. Data for the rad50 strain (AID 155).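 Also: 0% = growth of vehicle-only cultures of the same strain.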 The note with it: S. cerevisiae rad50 strain growth inhibition; at 50.0 µM; active compounds read high. In a few lines:
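Genetically altered yeast (DNA repair pathway); compound treatment; growth inhibition vs vehicle ctrl.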

Assay [2] can be described thus: NCI Yeast Anticancer Drug Screen. Data for the mec2-1 strain (AID 157). Particulars: S. cerevisiae mec2-1 strain, at 50.0 µM, active compounds read high. In a few lines:
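Growth inhibition is read against vehicle-treated controls after compound exposure of the mec2-1 yeast strain, which is defective in DNA damage repair or cell cycle control.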

Assay [3] can be described thus: NCI Yeast Anticancer Drug Screen. Data for the sgs1 mgt1 strain (AID 161).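 Also: 0% = growth of cultures given vehicle only.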 Particulars: S. cerevisiae sgs1 mgt1 strain, at 50.0 µM, active compounds read high. A digest of the protocol:
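Compounds are added to genetically altered yeast, and growth is compared with cultures given vehicle alone to give percent inhibition.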

Assay [4] is described as follows: NCI Yeast Anticancer Drug Screen. Data for the cln2 rad14 strain (AID 165).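 Also: 0% = growth equal to vehicle treated cultures.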 Particulars: S. cerevisiae cln2 rad14 strain, at 50.0 µM, active compounds read high. A digest of the protocol:
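Growth inhibition, relative to vehicle-treated controls, is the read-out. The test organism is a yeast strain with defined genetic alterations, cln2 rad14.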

The nature of assay [5]: NCI Yeast Anticancer Drug Screen. Data for the bub3 strain (AID 167). The note with it: S. cerevisiae bub3 mutant strain, at 50.0 µM, active compounds read high. A digest of the protocol:
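Yeast carrying a defined mutation is treated with each compound, and growth is compared with that of vehicle-exposed cells to give inhibition.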

Assay [6] can be described thus: NCI Yeast Anticancer Drug Screen. Data for the mlh1 rad18 strain (AID 175). The note with it: S. cerevisiae mlh1 rad18 strain growth inhibition; at 50.0 µM; active compounds read high. A digest of the protocol:
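Cells of a genetically altered yeast strain, deficient in DNA damage repair, were treated with compound. Their growth was then compared with that of vehicle-treated cultures to give inhibition.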

Each structure is given as a SMILES string. Compounds without any hit were thinned out: in the full panel of roughly 79,000, 15% have a hit. Values without a mark were called inactive. Active and inactive are the calls of the source. Rule as the data show it: active = growth inhibition above about 70%; inactive = the rest.

Take `Cc1ccc(C(=O)c2ccccc2Cc2ccc3ccccc3c2)cc1`: the growth inhibition in assay [1] was 13.8%; in assay [2], 0.8%; in assay [3], 6.3%; in assay [4] it was 1.35%; in assay [5], 61.2%; in assay [6], -0.25%.

Consider `O=C1/C(=C/c2ccccc2)N=C2Sc3c(nc[nH]c3=O)N12`, for which the growth inhibition in assay [1] was 16.5%; in assay [2], -23.8%; in assay [3], -12.4%; in assay [4] it was -7.25%; in assay [5], 10.4%; in assay [6] it was -39.2%.

Regarding `CC(C)(C)n1nc(C2CC2)c(Br)c1NC(=O)c1ccc(Cl)cc1`, the growth inhibition in assay [1] is -4.45%; in assay [2] it was -0.95%; in assay [3] it was 22.9%; in assay [4] it was 0.45%; in assay [5], 11.1%; in assay [6] it was 1.7%.

On to `CCOC(=O)C1=NC(c2ccccc2)(c2ccccc2)OC1=C(Cl)Cl`, for which the growth inhibition is 0.8% in assay [1]; -16.4% in assay [2]; -0.2% in assay [3]; 19.8% in assay [4]; -11.4% in assay [5]; -10.5% in assay [6].

Consider `COC(=O)C(Br)(C(=O)OC)C(c1ccccc1)c1ccccc1`, for which the growth inhibition in assay [1] is 38.1%; in assay [2], 41.3%; in assay [3], 72.3% (active); in assay [4], 26.2%; in assay [5] it was 41.8%; in assay [6] it was 37.3%.

On to `CC(Cl)(CCC(Cl)C(C)(C)Cl)C(=O)CBr` (stereo not given), for which the growth inhibition in assay [1] is 89% (active); in assay [2], 92.7% (active); in assay [3], 92.8% (active); in assay [4], 91.3% (active); in assay [5], 92.3% (active); in assay [6] it was 93.2% (active).

As to `COc1ccc2nc(C3CCCCC3C(=O)O)cc(C)c2c1` (stereo not given), the growth inhibition in assay [1] is -9.2%; in assay [2] it was -5.35%; in assay [3], -5.8%; in assay [4], -27.1%; in assay [5], -4.3%; in assay [6], -1.45%.

As for `Cc1ccc(NC(=S)N2CCCCC2C)cc1C` (stereo not given), the growth inhibition in assay [1] was 17.9%; in assay [2], 11.7%; in assay [3] it was 12.7%; in assay [4] it was 3.1%; in assay [5], 16.6%; in assay [6], -6.15%.

For the molecule `CCOC(=O)C1=NN(c2ccccc2)C(=O)/C1=C\n1c(=S)sc2ccccc21`, the growth inhibition in assay [1] was -7.25%; in assay [2] it was -24.4%; in assay [3] it was -6.5%; in assay [4], -16.1%; in assay [5] it was -11.8%; in assay [6], -2.4%.

As to `CCSC(C(O)C(O)C(O)C(O)CO)n1cc(C)c(=O)[nH]c1=O` (stereo not given), the growth inhibition in assay [1] was 3%; in assay [2], 5.45%; in assay [3], -2.85%; in assay [4] it was -3.7%; in assay [5] it was 4.2%; in assay [6], -0.25%.

With `CC(C)N(C=C(C#N)C#N)C(C)C`, the growth inhibition was 15.5% in assay [1]; 7.5% in assay [2]; -0.4% in assay [3]; -57.5% in assay [4]; 3.75% in assay [5]; 4.6% in assay [6].

Take `CCOC(=O)C(CCc1ccc([N+](=O)[O-])cc1)(CCc1ccc([N+](=O)[O-])cc1)C(=O)OCC`: the growth inhibition is -8.7% in assay [1]; -16.1% in assay [2]; -7.3% in assay [3]; -29.1% in assay [4]; -0.3% in assay [5]; 6.15% in assay [6].

In the case of `COCCCNC(=O)C1=C(C)NC(C)=C(C(=O)NCCCOC)C1`, the growth inhibition in assay [1] is -49%; in assay [2], -64.2%; in assay [3] it was -10.7%; in assay [4], 3.6%; in assay [5] it was -11.2%; in assay [6], -50.6%.

For the molecule `CN(N=Nc1ccc(C#N)cc1)C(C)(C)C`, the growth inhibition in assay [1] is 3.3%; in assay [2] it was -5.3%; in assay [3], 6.5%; in assay [4] it was -5.85%; in assay [5], -2.35%; in assay [6], 5.55%.

Turning to `CC1(COC(=O)C2(C)CO2)CO1` (stereo not given), the growth inhibition in assay [1] was 28.2%; in assay [2], 9.95%; in assay [3], -6.1%; in assay [4], 4.7%; in assay [5], -25.2%; in assay [6], -78.2%.

As to `COc1cccc(C(=O)C(CCC#N)c2ccccc2)c1` (stereo not given), the growth inhibition in assay [1] is 24.8%; in assay [2], 18.5%; in assay [3] it was 31.4%; in assay [4] it was 20.9%; in assay [5], 42.8%; in assay [6] it was 9.75%.

`O=c1[nH][nH]c(=O)c(Cl)c1Cl`: the growth inhibition is 1.55% in assay [1]; 1.6% in assay [2]; -17.5% in assay [3]; 0.25% in assay [4]; -0.85% in assay [5]; 13.3% in assay [6].

With `CCOC(=O)/C(C#N)=C/c1cccc(Cl)c1`, the growth inhibition in assay [1] is 28.6%; in assay [2], 30%; in assay [3] it was 38.9%; in assay [4], 13.3%; in assay [5], 13.4%; in assay [6], 44%.

Consider `CSCCOC(=O)C1C2CCC(O2)C1C(=O)O` (stereo not given), for which the growth inhibition is 11.1% in assay [1]; 10.6% in assay [2]; 1.55% in assay [3]; 9.25% in assay [4]; -0.6% in assay [5]; 17.6% in assay [6].

In the case of `O=c1[nH]c2cc(Cl)ccc2nc1/C=C(\O)c1ccccc1O`, the growth inhibition in assay [1] is 3.35%; in assay [2], -13.3%; in assay [3] it was -11.2%; in assay [4], -8.4%; in assay [5], -28.3%; in assay [6], -0.8%.
